High-throughput results: PubChem BioAssay, University of Kansas High Throughput Screening Laboratory
mHTT CaM bind: disrupts binding of mutant huntingtin to calmodulin | AlphaScreen His-mHTT/GST-CaM binding, luminescence | inhibition, % at 15 µM | hit rate 3.6% among 190,000 | AID 1671202;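 note: 0% = both proteins with DMSO and 100% = one protein alone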
Pf apPOL inh: Pf-apPOL DNA polymerase inhibition; Recombinant Pf-apPOL, molecular beacon fluorescence, 1.5 h; inhibition, % at 10 µM; hit rate 0.25% among 210,000
An asterisk follows results filed as active; · = no result shown. This excerpt belongs to a sample that is enriched for hits. Cut-off read from the data, not from the text of the source: active = inhibition above about 50%; inactive = the rest.

SMILES	mHTT CaM bind	Pf apPOL inh
Cn1c(C(=O)NCCCN2CCCCC2)cc2c1CCN(Cc1ccccc1)C2	93*	7
COC1=CC(=Cc2c(N)n3nc(-c4ccccc4C)sc3nc2=O)C=CC1=O	57*	-1
CC(=O)N1CCC2(CC1)N=C(c1ccccc1O)CC(c1ccccc1O)N2 (stereo not given)	47	-1
CCCn1c(C(=O)NCc2ccccn2)cc2sc(Br)cc21	72*	-8
COc1cccc(C2C=C(c3ccc(Br)cc3)Nc3nnnn32)c1OC (stereo not given)	2	-3
CC(C)(Oc1ccc(Cl)cc1)C(=O)NCCSc1c[nH]c2ccccc12	99*	3
CCc1ccc(NC(=O)CSc2nnc(-c3ccc(OC)c(OC)c3)n2-c2ccccc2)cc1	16	-4
CC(C)CN(CC(C)C)C(=O)c1c[nH]c2ccc(S(=O)(=O)Nc3ccccc3F)cc2c1=O	11	-11
O=C(Nc1cccc(F)c1)c1ccc(N2CCC(NCc3ccccc3O)C2)nc1 (stereo not given)	9	-2
CC1=NN(c2ccc(C)c(C)c2)C(=O)/C1=C/c1ccc(N(C)C)c([N+](=O)[O-])c1	1	-4
Cn1nc(C(=O)NCc2ccccc2)c2c1CCN(C(=O)c1ccco1)C2	18	-10
O=C(c1ccccc1)N1CCCC(c2ccnc(Nc3ccc(F)cc3)n2)C1 (stereo not given)	91*	-7
O=C(c1cccc(F)c1)N1CCCC2(CC(c3ccncc3)=CO2)C1 (stereo not given)	-3	-2
COC(=O)N1CCN(c2ccccc2)CC1	2	2
COC(=O)c1ccc(Oc2c(C)oc3c4c(ccc3c2=O)OCN(Cc2cccnc2)C4)cc1	0	0
COc1ccc(C2=NN(CC(=O)N3CCN(c4ccccn4)CC3)C(=O)CC2)cc1	7	-13
Oc1ccc(C2Oc3ccccc3C3CC(c4cccs4)=NN32)c(O)c1 (stereo not given)	64*	9
CCc1ccccc1NC(=O)C1CCCN(c2nccnc2Oc2ccc(C)cc2)C1 (stereo not given)	-10	-5
COc1ccc(Br)c(/C=C/c2ccc3cccc(O)c3n2)c1	65*	-1
CNC(=O)Nc1ccc(C2(C(=O)N3CCN(c4cccc(Cl)c4)CC3)CCC2)cc1	67*	1
COc1ccc(CC(=O)N2CCCC2c2cc(C)on2)cc1 (stereo not given)	-8	-1
CC(C)(C)n1nc2c(c1NC(=O)C(=O)NCc1c(F)cccc1F)CSC2	60*	-1
C=CCn1c(=O)c2c(ncn2CC=C)n(-c2ccc(C)cc2)c1=O	-2	-8
Cc1ccc(Nc2cc(C)nc(-c3ccccc3O)n2)cc1	-18	-5
COc1ccc(-c2[nH]nc3c2C(c2cc(Cl)c(O)c(OC)c2)C(C#N)=C(N)O3)cc1 (stereo not given)	32	3
SMILES	mHTT CaM bind	Pf apPOL inh
Cc1ccc(N2CC(NC(=O)NCc3cccs3)CC2=O)cc1C (stereo not given)	-11	-10
COc1ccc(C2=CC(c3cc(OC)c(OC)c(OC)c3)n3ncnc3N2)cc1 (stereo not given)	11	-2
CCc1noc(C2CCCCN2CC(=O)NCCc2cccs2)n1 (stereo not given)	31	-6
COc1cccc(C2(C)C(C#N)C(=O)NC(=O)C2C#N)c1 (stereo not given)	·	-4
CC(=O)N1CCCC(c2ccnc(Nc3ccc(F)cc3)n2)C1 (stereo not given)	15	-8
COCCN1C(=O)c2ccccc2C(C(=O)N(C)C2CCCCC2)C1c1ccc(F)cc1 (stereo not given)	5	1
CCNC(=O)c1csc(COc2cccc(Cl)c2)n1	8	-10
Clc1ccc(CSc2nnc(-n3cccc3)s2)cc1	·	5
O=C(Nc1cccc(F)c1)N1CCc2c(nc3cc(-c4ccccc4Cl)[nH]n3c2=O)C1	73*	0
CCCc1nc(-c2c(C)cc(C)nc2NC(=O)c2ccccc2C)no1	-2	2
COc1ccccc1C1CC(c2c(-c3ccccc3)c3cc(Br)ccc3[nH]c2=O)=NO1 (stereo not given)	15	4
CCN(CC)S(=O)(=O)c1ccc2oc(C(=O)NC3CCCC(C)C3C)c(C)c2c1 (stereo not given)	4	-8
Cc1cccc(NC(=O)C(F)(F)F)c1C(=O)O	·	-3
O=C1C2CC=C(Cl)CC2C(=O)N1c1ccc([N+](=O)[O-])cc1O (stereo not given)	10	-5
COc1ccccc1C1C=C(c2ccc(Br)cc2)Nc2ncnn21 (stereo not given)	41	-8
O=C1OC(c2cccc([N+](=O)[O-])c2)=N/C1=C\c1cc(Br)cs1	92*	0
Cc1ccc(C(=O)N2CCC(c3nc(-c4ccncc4)n[nH]3)CC2)s1	12	12
O=C1C(=CC=Cc2ccco2)SC(=S)N1C1CCCCC1	78*	18
C=CCNC(=O)c1c[nH]c2ccc(S(=O)(=O)N(C)c3ccc(Cl)cc3)cc2c1=O	53*	-15
Cc1ccnc(SCC(=O)n2c(C)c(C)c3ccccc32)n1	14	2
O=c1cc(C(F)(F)F)[nH]n1-c1ccccc1	·	6
O=C(Sc1cccc2cccnc12)c1ccc([N+](=O)[O-])cc1	100*	-2
OCCCCNc1ncnc2scc(-c3ccccc3)c12	0	-9
Cc1cc2nn(CC(=O)NCc3ccco3)c(=O)n2c(Nc2ccc(C)c(F)c2)n1	0	11
O=C(Cc1c[nH]c2ncccc12)NCc1ccccc1	1	-1
SMILES	mHTT CaM bind	Pf apPOL inh
CCC(NS(=O)(=O)c1cc(Cl)ccc1OC)C12CC3CC(CC(C3)C1)C2 (stereo not given)	-6	-18
COc1ccc(CCN2C(=O)CSC2c2ccc(Cl)cc2)cc1OC (stereo not given)	37	0
CCOc1cc(/C=C2\NC(=O)NC2=O)cc(Cl)c1OCc1ccccc1F	68*	-2
O=C(Nc1cc([N+](=O)[O-])ccc1O)c1cccc(F)c1	6	0
Cc1cccc(NC(c2cccc(C)n2)c2ccc3ccc(C)nc3c2O)n1 (stereo not given)	76*	1
CC(C)CC(=O)N1CCCC1c1ccc(F)cc1 (stereo not given)	-8	-1
O=C1OC(c2ccccc2)=C/C1=C1/c2ccccc2-c2ncccc21	67*	-1
O=[N+]([O-])c1ncn(CNc2cc(Br)cc3cccnc23)n1	65*	-2
Cc1ccc2[nH]cc(CCN3CC(C(=O)Nc4ccc5c(c4)OCO5)CC3=O)c2c1 (stereo not given)	35	0
Cc1cccc(N2COc3cc4c(cc3C2)OCO4)c1	59*	-2
COc1ccc(-c2csc(Nc3ccc(C)cn3)n2)cc1	10	-1
COCCNC(=O)N1CCc2[nH]nc(-c3ccccc3)c2C1	-4	-3
c1cc(CN2CCCCC2c2nncn2CC2CC2)cs1 (stereo not given)	1	2
O=C(/C=C/Nc1ccc([N+](=O)[O-])cc1Br)c1ccco1	-6	0
COc1ccc(C2=NNC(c3ccc(Br)cc3)C2)c(O)c1 (stereo not given)	47	-7
Cc1nc2c(C(=O)N3CCCCC3)cnn2c(C)c1Cc1ccc(Cl)cc1	100*	2
